Measurements published in PubChem BioAssay (NCI).
The panel holds about 83,000 compounds, 20% with a hit somewhere; the sample as a whole holds those more often.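 Growth was measured after 48 h exposure to one concentration of compound in 96-well plates. Values under 10 count as active.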 Unmarked numbers belong to inactive results. Activity calls are given as the source filed them.

Key:
Assay in all cases: NCI-60 one-dose screen, 48 h (100 = growth as untreated, 0 = no growth, -100 = all killed)
SK-MEL-2 melanoma = conditions: 10 µM unless noted
EKVX NSCLC = conditions: 10 µM
SN12C renal = conditions: 10 µM unless noted
UO-31 renal = conditions: 10 µM unless noted
TK-10 renal = conditions: 10 µM unless noted
ACHN renal = conditions: 10 µM unless noted
CAKI-1 renal = conditions: 10 µM unless noted
A498 renal = conditions: 10 µM unless noted
CCRF-CEM leukemia = conditions: 10 µM
MOLT-4 leukemia = conditions: 10 µM unless noted
SR leukemia = conditions: 10 µM unless noted
RPMI-8226 leukemia = conditions: 10 µM unless noted
OVCAR-8 ovarian = conditions: 10 µM unless noted
OVCAR-5 ovarian = conditions: 10 µM unless noted
OVCAR-4 ovarian = conditions: 10 µM unless noted
SK-OV-3 ovarian = conditions: 10 µM unless noted
IGROV1 ovarian = conditions: 10 µM unless noted
OVCAR-3 ovarian = conditions: 10 µM unless noted
HS 578T breast = conditions: 10 µM unless noted
NCI/ADR-RES ovarian = conditions: 10 µM unless noted

Structure (SMILES) | growth (SK-MEL-2 melanoma) | growth (EKVX NSCLC) [%] | growth (SN12C renal) | growth (UO-31 renal) | growth (TK-10 renal) | growth (ACHN renal) | growth (CAKI-1 renal) | growth (A498 renal) | growth (CCRF-CEM leukemia) | growth (MOLT-4 leukemia) | growth (SR leukemia) | growth (RPMI-8226 leukemia) | growth (OVCAR-8 ovarian) [%] | growth (OVCAR-5 ovarian) [%] | growth (OVCAR-4 ovarian) [%] | growth (SK-OV-3 ovarian) | growth (IGROV1 ovarian) | growth (OVCAR-3 ovarian) | growth (HS 578T breast) | growth (NCI/ADR-RES ovarian)
Clc1ccc(N/N=C(/c2ccccc2)c2ccccn2)nc1 | 63.5% | 18.5 | 47.3% | 28.3% | 37.3% | 24.1% | 36.2% | 52.7% | 14.2% | 6.84% (active) | 26.1% | 29.3% | 33.5 | 49.3 | 24.5 | 26.5% | 22.5% | 40.7% | 80.6% | 5.2% (active)
CC1(C)C(O)NC(Cl)=C(C#N)C1(C#N)C#N (stereo not given) | 97.6% | 102 | 127% | 81.3% | 143% | 127% | 177% | 103% | 78.8% | 103% | 119% | 110% | 103 | 83 | 107 | 108% | -10.9% (active) | 229% | 114% | 103%
O=C1C(=O)c2ccccc2C(O)=C1CCCc1ccc(C2CCCC2)cc1 | 33.2% | 27 | 49.5% | 45.8% | 36.7% | 30.8% | 67.8% | 24.2% | 24.4% | 14.1% | -49.3% (active) | 7.4% (active) | 31.7 | 24.9 | 23.4 | 55% | 50.8% | 39.3% | 31.7% | 37.6%
Cc1ccnc2c(NC(C)CCCN)cc(O)c(O)c12 (stereo not given) | 91.9% | 93.8 | 27.2% | 83.7% | 109% | 99.5% | 89.3% | 93.5% | 39.6% | 54.1% | 79.7% | 95.2% | 64.9 | 79.7 | 20 | 99.9% | 103% | 59.8% | 80.6% | 87.5%
CCOC(=O)C1=C(C(F)(F)F)NC(=S)NC1CN1C(=O)c2ccccc2C1=O (stereo not given) | 100% | 113 | 105% | 98.1% | 107% | 105% | 88.3% | 133% | 40.7% | 93.7% | -89% (active) | 68.5% | 116 | 95.7 | 117 | 117% | 104% | 108% | 109% | 112%
Clc1ccc(N/N=C(\c2ccccc2)c2ccccn2)nc1 | 36.4% | 15.2 | 15.7% | 2.2% (active) | 52.1% | 8.31% (active) | 6.96% (active) | -14.2% (active) | 1.1% (active) | 2.34% (active) | 1.95% (active) | 4.95% (active) | 11.3 | 36.2 | 30.7 | 12.5% | 12.7% | 12.3% | 34.1% | -12.9% (active)
COc1cc2ncnc(-n3ncc4cc(NC(=O)Nc5ccc(Cl)c(C)c5)ccc43)c2cc1OC | 92.5% | 97.7 | 98.8% | 100% | 95.9% | 103% | 92.7% | 101% | 102% | 84% | 71.5% | 96.8% | 110 | 109 | 98.3 | 119% | 96.2% | 107% | 75.9% | 98.7%
CCC(C)C1NC(=O)C(CCCCN)NC(=O)C(CCCCN)NC(=O)C(CC(C)C)NC(=O)C(CCCCN)NC(=O)C(C(C)CC)NC(=O)C(C(C)C)NC(=O)C(C(C)CC)NC(=O)C(CCCCN)NC(=O)C(CCCCN)NC(=O)C(C)NC(=O)C(CCCCN)NC(=O)C(CC(C)C)NC1=O (stereo not given) | 28.6% | 13.5 | 12.3% | 14.6% | 19.5% | 3.79% (active) | 6.74% (active) | 21.8% | 22% | 22.2% | 2.93% (active) | -17.4% (active) | 12.4 | 67.3 | 23.2 | 26.1% | 24.4% | 10.6% | 53% | 58.7%
COC(=O)c1ccc2[nH]c(O)c(C(=Nc3ccc(N(C)C(=O)CN4CCN(C)CC4)cc3)c3cccc(OC)c3)c2c1 | -0.0955% (active) | 38.7 | 9.77% (active) | 20.2% | 0.964% (active) | 6.22% (active) | 2.55% (active) | -14.9% (active) | 7.19% (active) | -7.42% (active) | -3.85% (active) | 4.7% (active) | 23.7 | 33.8 | 25.4 | -0.652% (active) | 1.75% (active) | 10.5% | 6.7% (active) | 99.5%
Cc1nc(N)sc1C(=O)NCCO | 12.8% | 113 | 101% | 80.2% | 112% | 103% | 129% | 119% | 60.6% | 155% | 161% | 115% | 102 | 107 | 113 | 113% | 118% | 102% | 109% | 122%
CC(=O)N1N=C(c2ccc(Cl)cc2)CC1c1cn(-c2ccccc2)nc1-c1ccc([N+](=O)[O-])cc1 (stereo not given) | 129% | 98.8 | 96.8% | 107% | 111% | 96.8% | 83.5% | 109% | 105% | 110% | 120% | 101% | 102 | 94 | 85.6 | 96.5% | 122% | 106% | 125% | 135%
COc1cccc2c1n([O-])c1cccc(OC)c1[n+]2=O | 71.5% | 45.6 | 83.3% | 60.6% | 59.8% | 72.3% | 304% | 106% | 9.03% (active) | 26.3% | 19.8% | 31.8% | 52.8 | 18.2 | 50.2 | 90.8% | -46.3% (active) | 164% | 99% | 61.1%
NNC(=O)CNc1ccc2ccccc2c1 | 98.7% | 105 | 104% | 70.9% | 119% | 101% | 106% | 107% | 101% | 83.6% | 55% | 113% | 108 | 195 | 108 | 106% | -27.9% (active) | 114% | 93.3% | 113%
Cc1c(O)c(N=Nc2ccc(C(=O)O)c(O)c2)c2ccccc2c1O | 92.7% | 66.4 | 96.3% | 74.3% | 116% | 97.6% | 84.5% | 86.3% | 112% | 76.6% | 85.8% | 106% | 96.9 | 25.5 | 107 | 95.5% | -25.9% (active) | 108% | 94.7% | 110%
CCOC(=O)C1=C(C(F)(F)F)NC(=O)NC1CN1C(=O)c2ccccc2C1=O (stereo not given) | 109% | 104 | 104% | 102% | 122% | 120% | 114% | 118% | -21.1% (active) | 70.5% | 5.85% (active) | 82.6% | 114 | 94.2 | 110 | 121% | 122% | 129% | 111% | 107%
COc1cc2c(/C=C3\C(=O)Nc4ccc(Br)cc43)c(Cl)n(C)c2cc1C | 29.7% | 42.1 | 35.5% | 31.6% | 31.2% | 29.5% | 69.7% | 3.37% (active) | -11.7% (active) | 4.36% (active) | 0.77% (active) | 0.149% (active) | 17.8 | 13.4 | 45.6 | 24.7% | -10.2% (active) | -23.5% (active) | 40.2% | -17.7% (active)
